Data on five compounds can be found in ChEMBL document CHEMBL3988442, “University of Dundee, Small-Polar-MMV Screening Library” (2021).

For some assays here: Results with a measured potency or affinity are listed apart.

What all share (set-up): scale not given: direction of the effect not stated beside the values
The target in experiment [1] is Protein translocase subunit SecA (Escherichia coli (strain K12)) (UniProt P10408). Nature of the experiment: Assay to Identify E. coli SecA ATPase Inhibitors. The experiment is classed as functional. The following applies: 30 µM.
The target in experiment [2] is T1, Ubiquitin-activating enzyme e1, putative (Leishmania donovani (strain BPK282A1)) (UniProt E9BSI1).
T1 sequence (whole entry): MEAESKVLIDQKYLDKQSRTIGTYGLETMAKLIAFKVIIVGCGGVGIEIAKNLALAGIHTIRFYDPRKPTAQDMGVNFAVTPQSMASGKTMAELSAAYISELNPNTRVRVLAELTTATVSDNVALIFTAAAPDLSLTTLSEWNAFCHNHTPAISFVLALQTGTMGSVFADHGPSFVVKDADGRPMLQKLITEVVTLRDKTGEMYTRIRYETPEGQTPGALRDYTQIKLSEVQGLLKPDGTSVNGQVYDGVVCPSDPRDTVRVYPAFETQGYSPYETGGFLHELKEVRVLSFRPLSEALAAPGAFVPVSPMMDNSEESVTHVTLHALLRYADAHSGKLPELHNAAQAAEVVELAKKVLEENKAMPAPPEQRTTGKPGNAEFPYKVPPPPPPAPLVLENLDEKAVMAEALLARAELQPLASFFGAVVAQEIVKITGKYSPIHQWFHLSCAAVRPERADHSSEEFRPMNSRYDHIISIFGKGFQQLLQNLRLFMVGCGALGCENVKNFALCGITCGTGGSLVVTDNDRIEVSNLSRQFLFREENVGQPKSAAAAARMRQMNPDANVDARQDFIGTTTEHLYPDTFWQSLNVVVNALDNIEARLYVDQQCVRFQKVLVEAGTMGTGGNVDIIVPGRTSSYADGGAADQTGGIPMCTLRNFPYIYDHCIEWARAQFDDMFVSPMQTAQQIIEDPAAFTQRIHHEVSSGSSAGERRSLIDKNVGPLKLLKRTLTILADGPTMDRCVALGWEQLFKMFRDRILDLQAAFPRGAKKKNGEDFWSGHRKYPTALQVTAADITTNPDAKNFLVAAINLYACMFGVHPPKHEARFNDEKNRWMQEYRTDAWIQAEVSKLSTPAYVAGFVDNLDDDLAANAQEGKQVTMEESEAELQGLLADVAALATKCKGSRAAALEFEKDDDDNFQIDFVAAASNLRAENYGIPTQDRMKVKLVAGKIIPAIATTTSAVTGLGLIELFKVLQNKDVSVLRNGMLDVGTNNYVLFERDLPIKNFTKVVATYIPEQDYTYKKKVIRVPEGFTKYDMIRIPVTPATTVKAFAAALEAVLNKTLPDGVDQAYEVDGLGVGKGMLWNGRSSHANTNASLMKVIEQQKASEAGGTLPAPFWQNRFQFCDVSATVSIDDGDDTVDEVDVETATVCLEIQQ
Briefly: Leishmania donovani Ubiquitin Activating Enzyme (LdE1). The experiment is classed as functional. The conditions noted are these: 30 µM.

Experiment [3] deals with T2, Aspartate--tRNA(Asp/Asn) ligase (Mycobacterium tuberculosis (strain ATCC 25618 / H37Rv)) (UniProt P9WFW3).
T2 sequence (whole entry): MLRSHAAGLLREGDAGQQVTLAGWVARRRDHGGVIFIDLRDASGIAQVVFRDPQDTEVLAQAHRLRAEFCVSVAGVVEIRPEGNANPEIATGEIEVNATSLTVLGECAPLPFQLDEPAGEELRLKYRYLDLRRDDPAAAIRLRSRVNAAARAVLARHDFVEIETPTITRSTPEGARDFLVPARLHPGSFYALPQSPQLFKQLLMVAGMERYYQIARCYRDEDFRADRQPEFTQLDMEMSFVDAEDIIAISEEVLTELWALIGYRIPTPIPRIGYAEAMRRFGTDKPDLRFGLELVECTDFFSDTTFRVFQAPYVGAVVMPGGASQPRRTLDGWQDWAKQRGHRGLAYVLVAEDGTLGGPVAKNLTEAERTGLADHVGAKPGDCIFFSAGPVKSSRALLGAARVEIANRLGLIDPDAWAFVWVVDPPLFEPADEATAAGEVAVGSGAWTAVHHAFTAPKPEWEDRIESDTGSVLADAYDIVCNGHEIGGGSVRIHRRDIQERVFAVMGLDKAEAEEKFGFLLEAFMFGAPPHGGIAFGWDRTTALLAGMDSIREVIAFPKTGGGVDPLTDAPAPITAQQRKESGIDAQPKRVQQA
Nature of the experiment: Assay for Asp RNA synthetase-1 from Mycobacterium tuberculosis. Type of experiment: functional. The following applies: 30 µM.

Experiment [4] addresses AMP-activated protein kinase, AMPK (Homo sapiens) (UniProt P54646+O43741+P54619+Q9UGJ0+Q9Y478+Q13131+Q9UGI9). Briefly: AMP-dependent Kinase enzyme assay. An in vitro enzyme assay that detects ADP turnover that is directly proportional to AMPK activity. This uses naive AMPK that is activated during the assay with MK-8722. The experiment is classed as functional. The following applies: 30 µM.

The target of experiment [5] is Sialic acid-binding Ig-like lectin 9 (Homo sapiens) (UniProt Q9Y336). Briefly: Hs-Siglec9 ALPHAscreen SOP 20170721. The conditions noted are these: 10 µM. A general note: Bead proximity is the source of the signal in Alpha formats.
The next experiment relates to Trypanosoma cruzi. Nature of the experiment: Trypanosoma cruzi phosphomannomutase and mannose-1-phosphate guanylyltransferase assay. Type of experiment: functional. The conditions noted are these: 10 µM.
Experiment [6] deals with T3, Arginase-2, mitochondrial (Homo sapiens) (UniProt P78540).
T3 sequence (whole entry): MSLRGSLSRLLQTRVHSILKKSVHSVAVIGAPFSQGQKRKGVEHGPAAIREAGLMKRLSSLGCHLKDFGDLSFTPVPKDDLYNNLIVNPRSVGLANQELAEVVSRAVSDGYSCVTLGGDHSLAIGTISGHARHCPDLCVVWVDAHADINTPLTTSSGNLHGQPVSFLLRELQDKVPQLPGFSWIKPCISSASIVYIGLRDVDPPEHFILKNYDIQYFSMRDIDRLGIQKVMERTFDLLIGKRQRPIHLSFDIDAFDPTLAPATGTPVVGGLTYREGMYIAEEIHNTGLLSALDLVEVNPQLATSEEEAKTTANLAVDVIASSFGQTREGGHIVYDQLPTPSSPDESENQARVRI
Briefly: in vitro enzyme assay to detect the production of urea directly proportional to the activity of Arginase II. Note: in the data most compounds retested in dose-response had high values. The experiment is classed as functional. The conditions noted are these: 33.3 µM.

The target in experiment [7] is T4, Proteasome subunit beta (Trypanosoma cruzi) (UniProt O96673).
T4 sequence (whole entry): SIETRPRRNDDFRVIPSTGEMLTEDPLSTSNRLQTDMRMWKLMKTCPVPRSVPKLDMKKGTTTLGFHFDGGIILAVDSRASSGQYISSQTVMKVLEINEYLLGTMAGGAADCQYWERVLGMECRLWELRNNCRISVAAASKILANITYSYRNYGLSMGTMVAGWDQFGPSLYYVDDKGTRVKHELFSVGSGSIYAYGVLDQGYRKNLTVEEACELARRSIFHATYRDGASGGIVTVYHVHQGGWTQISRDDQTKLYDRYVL
Briefly: Trypanosoma cruzi proteasome chymotrypsin-like activity (TcProtChymo) assay. Note: in the data most compounds retested in dose-response had high values. Type of experiment: functional. The following applies: 9.37 µM.

For a further experiment, the species on record is Homo sapiens. Nature of the experiment: To identify inhibition of the IFN signalling (Jak-Stat) pathway via expression of an eGFP reporter gene under the control of an IFN-stimulated response element (ISRE) containing MxA promoter. Type of experiment: functional. The conditions noted are these: 30 µM. A general note: In a reporter assay the amount or activity of a reporter protein is the signal.

The target in experiment [8] is Shiga toxin 2 (Escherichia coli O157:H7) (UniProt P09385+P09386). Briefly: E. coli 0.157:H7 Shiga Toxin SOP - stx2 screening assay. The experiment is classed as functional. The conditions noted are these: 30 µM.
In experiment [9] the target is T5, Tyrosyl-tRNA synthetase, putative (Trypanosoma cruzi (strain CL Brener)) (UniProt Q4DSP6).
T5 sequence (whole entry): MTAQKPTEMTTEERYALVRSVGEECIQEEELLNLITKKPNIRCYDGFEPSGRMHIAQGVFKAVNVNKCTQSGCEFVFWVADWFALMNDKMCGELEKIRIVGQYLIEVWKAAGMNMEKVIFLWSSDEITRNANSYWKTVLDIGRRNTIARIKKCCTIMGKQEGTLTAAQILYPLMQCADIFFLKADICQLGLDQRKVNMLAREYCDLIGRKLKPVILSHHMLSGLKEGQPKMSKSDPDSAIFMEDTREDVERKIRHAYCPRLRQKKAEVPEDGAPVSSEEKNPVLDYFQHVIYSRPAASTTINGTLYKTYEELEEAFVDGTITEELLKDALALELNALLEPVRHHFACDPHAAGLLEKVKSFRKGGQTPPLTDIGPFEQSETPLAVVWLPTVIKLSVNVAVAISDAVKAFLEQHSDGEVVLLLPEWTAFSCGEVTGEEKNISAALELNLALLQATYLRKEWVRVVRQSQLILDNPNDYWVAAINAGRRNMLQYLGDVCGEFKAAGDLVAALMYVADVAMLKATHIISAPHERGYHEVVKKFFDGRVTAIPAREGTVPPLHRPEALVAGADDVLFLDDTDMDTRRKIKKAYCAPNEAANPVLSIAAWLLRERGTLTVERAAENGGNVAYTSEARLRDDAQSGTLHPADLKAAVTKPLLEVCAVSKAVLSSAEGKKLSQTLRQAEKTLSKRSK
Nature of the experiment: Trypanosoma cruzi tyrosyl tRNA synthetase (TcYRS) _High Tyrosine SOP. Note: in the data most compounds retested in dose-response had high values. The experiment is classed as functional. The following applies: 30 µM.

For experiment [10], the target named is T5, Tyrosyl-tRNA synthetase, putative (Trypanosoma cruzi (strain CL Brener)). Briefly: Trypanosoma cruzi tyrosyl tRNA synthetase (TcYRS) SOP. Type of experiment: functional. The conditions noted are these: 30 µM.
Experiment [11] concerns the target Chromo domain-containing protein 1 (Saccharomyces cerevisiae (strain ATCC 204508 / S288c) (Baker's yeast)) (UniProt P32657). Briefly: ScCHD-1 Enzyme Inhibition Assay. Note: in the data most compounds retested in dose-response had high values. The experiment is classed as functional. The following applies: 30 µM.

Sialic acid-binding Ig-like lectin 9 (Homo sapiens), sequence (Q9Y336 whole entry): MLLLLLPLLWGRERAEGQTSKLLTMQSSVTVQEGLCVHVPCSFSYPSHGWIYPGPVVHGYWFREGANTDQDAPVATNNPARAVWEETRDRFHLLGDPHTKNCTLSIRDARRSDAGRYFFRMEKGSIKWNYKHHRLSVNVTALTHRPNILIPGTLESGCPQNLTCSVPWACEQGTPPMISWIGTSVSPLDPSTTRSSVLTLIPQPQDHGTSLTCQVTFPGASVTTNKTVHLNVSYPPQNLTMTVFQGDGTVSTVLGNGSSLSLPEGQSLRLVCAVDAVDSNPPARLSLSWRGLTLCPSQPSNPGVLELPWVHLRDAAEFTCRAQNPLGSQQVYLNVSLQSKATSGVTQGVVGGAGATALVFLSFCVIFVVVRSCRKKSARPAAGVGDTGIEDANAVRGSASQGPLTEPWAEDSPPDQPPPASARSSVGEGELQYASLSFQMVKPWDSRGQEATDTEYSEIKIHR
Protein translocase subunit SecA (Escherichia coli (strain K12)), sequence (P10408 whole entry): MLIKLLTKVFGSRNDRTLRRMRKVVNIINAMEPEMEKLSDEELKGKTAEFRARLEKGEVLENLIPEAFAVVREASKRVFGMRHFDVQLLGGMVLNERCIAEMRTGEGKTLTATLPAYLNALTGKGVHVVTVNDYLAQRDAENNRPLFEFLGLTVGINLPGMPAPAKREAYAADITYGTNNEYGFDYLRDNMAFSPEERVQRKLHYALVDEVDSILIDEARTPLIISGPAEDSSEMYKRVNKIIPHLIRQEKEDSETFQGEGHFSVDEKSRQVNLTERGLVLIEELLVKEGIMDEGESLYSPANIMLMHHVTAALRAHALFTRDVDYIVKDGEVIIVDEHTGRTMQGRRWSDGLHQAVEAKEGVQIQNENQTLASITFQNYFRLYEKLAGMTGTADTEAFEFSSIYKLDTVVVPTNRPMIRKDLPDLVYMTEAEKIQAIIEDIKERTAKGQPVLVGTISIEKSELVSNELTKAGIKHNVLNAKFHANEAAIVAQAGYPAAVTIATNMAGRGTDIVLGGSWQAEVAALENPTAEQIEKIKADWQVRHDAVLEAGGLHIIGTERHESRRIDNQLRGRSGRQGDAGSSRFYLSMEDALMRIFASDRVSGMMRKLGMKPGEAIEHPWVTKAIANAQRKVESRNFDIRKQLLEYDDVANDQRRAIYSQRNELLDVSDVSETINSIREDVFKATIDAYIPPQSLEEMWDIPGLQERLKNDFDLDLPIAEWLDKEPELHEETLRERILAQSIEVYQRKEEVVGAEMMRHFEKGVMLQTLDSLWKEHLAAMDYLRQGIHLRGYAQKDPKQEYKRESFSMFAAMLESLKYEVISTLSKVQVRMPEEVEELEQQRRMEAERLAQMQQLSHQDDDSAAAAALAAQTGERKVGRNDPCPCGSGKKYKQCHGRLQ
Chromo domain-containing protein 1 (Saccharomyces cerevisiae (strain ATCC 204508 / S288c) (Baker's yeast)), sequence (P32657 whole entry, the tested form may be a part): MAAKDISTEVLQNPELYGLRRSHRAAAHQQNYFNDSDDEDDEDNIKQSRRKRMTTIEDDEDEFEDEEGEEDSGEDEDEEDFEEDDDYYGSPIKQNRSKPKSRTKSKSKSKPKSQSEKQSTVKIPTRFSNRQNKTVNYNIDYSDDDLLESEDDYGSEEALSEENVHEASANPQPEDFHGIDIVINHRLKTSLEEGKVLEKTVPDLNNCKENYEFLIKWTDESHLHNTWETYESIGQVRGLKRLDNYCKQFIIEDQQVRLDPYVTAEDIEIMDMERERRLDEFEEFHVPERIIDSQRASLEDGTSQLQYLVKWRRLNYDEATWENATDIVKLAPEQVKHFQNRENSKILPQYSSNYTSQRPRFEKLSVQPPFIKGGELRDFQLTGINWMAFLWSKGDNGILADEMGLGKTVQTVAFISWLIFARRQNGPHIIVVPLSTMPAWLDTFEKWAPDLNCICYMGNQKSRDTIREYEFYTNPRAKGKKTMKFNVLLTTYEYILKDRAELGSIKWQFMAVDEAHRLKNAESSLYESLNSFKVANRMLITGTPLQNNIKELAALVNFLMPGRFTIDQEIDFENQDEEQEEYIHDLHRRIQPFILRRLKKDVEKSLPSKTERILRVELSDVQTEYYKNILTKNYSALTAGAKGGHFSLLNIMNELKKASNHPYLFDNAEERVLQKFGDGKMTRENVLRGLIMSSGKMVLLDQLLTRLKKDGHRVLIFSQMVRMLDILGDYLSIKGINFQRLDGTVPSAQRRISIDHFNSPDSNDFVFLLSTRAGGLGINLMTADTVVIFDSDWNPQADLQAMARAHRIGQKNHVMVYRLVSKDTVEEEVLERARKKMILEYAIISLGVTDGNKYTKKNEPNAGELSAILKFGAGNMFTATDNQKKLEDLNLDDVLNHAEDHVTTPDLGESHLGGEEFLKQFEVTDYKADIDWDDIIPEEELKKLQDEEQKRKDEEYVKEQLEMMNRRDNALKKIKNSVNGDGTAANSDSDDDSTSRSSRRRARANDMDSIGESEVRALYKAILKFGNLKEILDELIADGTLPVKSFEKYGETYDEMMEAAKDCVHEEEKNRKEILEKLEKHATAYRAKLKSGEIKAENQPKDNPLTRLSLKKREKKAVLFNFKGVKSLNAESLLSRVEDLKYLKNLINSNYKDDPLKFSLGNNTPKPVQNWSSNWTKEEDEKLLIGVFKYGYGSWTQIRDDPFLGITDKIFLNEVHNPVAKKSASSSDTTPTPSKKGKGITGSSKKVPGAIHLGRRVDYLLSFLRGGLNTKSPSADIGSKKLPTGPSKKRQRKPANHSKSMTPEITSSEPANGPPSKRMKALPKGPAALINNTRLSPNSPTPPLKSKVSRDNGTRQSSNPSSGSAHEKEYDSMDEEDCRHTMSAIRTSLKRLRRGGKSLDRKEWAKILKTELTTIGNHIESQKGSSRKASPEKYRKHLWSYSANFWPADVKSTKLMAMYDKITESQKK

With `CC[C@H](N)Cn1nc(-c2cccs2)oc1=O`, the Percent Effect in [1] is -1.83%; in experiment [2] it was 9.46%; in [3] it was 7.37%; in experiment [4], 12%; in experiment [5], -5.1%; with Trypanosoma cruzi, -1.98%. For the same compound, the Percent Effect is -1.62% in experiment [6]; 16.7% in experiment [7]; 2.87% in the experiment listed under Homo sapiens; 5.59% in experiment [8]; 1.07% in [9]; 3.9% in [10]. The Percent Effect in [11] was -13.2%.
`O=C(c1ccc2c(c1)COC2)N1CCC(Nc2ccccc2)CC1`: the Percent Effect in experiment [1] was -4.95%; in [2], 7.79%; in experiment [3], -0.152%; in experiment [4], 5.07%; in [5], 13.2%; with Trypanosoma cruzi, 5.06%. In addition, the Percent Effect is 1.78% in experiment [6]; -4.05% in experiment [7]; 25% in the experiment listed under Homo sapiens; 1.98% in [8]; 6.8% in experiment [9]; 24.4% in experiment [10]. Moreover, the Percent Effect in [11] is -6.83%.
Regarding `C[C@H]1C[C@@H]2CCN(Cc3ccccn3)C[C@H]2O1`, the Percent Effect was -1.13% in experiment [1]; 0% in experiment [2]; -1.48% in experiment [3]; 92% in experiment [4]; -0.495% in experiment [5]; 1.27% in the experiment on Trypanosoma cruzi. The Percent Effect in [6] was 1.59%; in experiment [7], 10.5%; in the experiment filed under Homo sapiens it was 7.67%; in [8], -4.58%; in [9] it was -2.16%; in [10], -5.13%. Moreover, the Percent Effect in [11] was -8.15%.
As to `CNC(=O)[C@@]12CCCN(c3ncccn3)[C@@H]1CN(C)C2`, the Percent Effect in experiment [1] is -7.94%; in experiment [2] it was 5.2%; in experiment [3], -0.539%; in experiment [4], 20.5%; in [5], -6.43%; in the experiment with Trypanosoma cruzi, -6.21%. Also, the Percent Effect in experiment [6] was 4.52%; in [7] it was 9.4%; in the experiment filed under Homo sapiens, 14.9%; in experiment [8], -9.88%; in experiment [9] it was -4.23%; in [10], -1.28%. In addition, the Percent Effect in [11] is -2.69%.
With `c1cncc(COC[C@H]2CC[C@H]3[C@H](CCN3Cc3cccs3)O2)c1`, the Percent Effect in [1] was -1.85%; in [2], 13.3%; in experiment [3], 6.9%; in experiment [4], 3.86%; in [5] it was 2.88%; with Trypanosoma cruzi it was -0.197%. The Percent Effect in experiment [6] was 3.5%; in experiment [7], 22.8%; in the experiment listed under Homo sapiens, 3.65%; in experiment [8], -13.6%; in experiment [9] it was 7.45%; in experiment [10], 14.1%. In addition, in experiment [11], the Percent Effect was -5.4%.
